Experimental data: PubChem BioAssay AID504727 (Broad Institute, 2011)
A number with no mark means an inactive call. The source made the active and inactive calls.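 The calls were made as follows: active = fitted half-maximal concentration AC50 at or below ten times the highest valid tested dose, with signal falling as DNA is displaced (actives reach about 34 µM in these data); inconclusive = flat fit at moderate signal loss, or poor fit quality; inactive = the rest, including signal rising instead of falling.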

Experiment: DNA intercalators displacing acridine orange, dose response, artefact control for KSHV LANA DNA-binding inhibitor project, biochemical, fluorescence polarization, cherry-picked samples, set 2 (AID 504727);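 as to activity change, negative = DNA displacement: 0% = median of neutral control wells and -100% = mitoxantrone positive control wells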
Conditions: AC50: Acridine orange-DNA displacement; series mostly up to 35 µM; activity change, negative = DNA displacement: at the top concentration

Question: With `CN(CC(=O)Nc1ccc(N2CCOCC2)cc1)C(=O)CSc1ccc(Br)cc1` as the compound, how does the “activity change, negative = DNA displacement” value (“activity change” for short) read?
Answer: 3.79%

Question: For `Nc1cccc2cc(S(=O)(=O)O)ccc12`, which “activity change” value is on record?
Answer: 5.63%

Question: Which “activity change” value does the source give for `CCN(CC)C(=O)C1c2ccccc2Oc2ccccc21` here?
Answer: -1.95%

Question: For `N#CC1=C(N)Oc2ccc3ccc(O)cc3c2C1c1ccsc1` (stereo not drawn), which “activity change” value is on record?
Answer: 4.01%

Question: With `Cc1ccccc1C1=C/C(=C(\SS/C(C(=O)c2ccc(OCC(=O)O)c(Cl)c2Cl)=C2\C=C(c3ccccc3C)SS2)C(=O)c2ccc(OCC(=O)O)c(Cl)c2Cl)SS1` as the compound, how does the “activity change” value read?
Answer: 7.96%

Question: Which “activity change” value does the source give for `CC1CC(C)CN(C(=O)c2ccc3ncsc3c2)C1` (stereo not drawn) here?
Answer: 1.91%

Question: For `Oc1ccc(-c2nc3ccccn3c2NCc2ccco2)cc1`, which “activity change” value is on record?
Answer: 2.5%

Question: Which AC50 does the source give for `COCCN(CCOC)Cc1c(O)ccc2c1O/C(=C\c1ccco1)C2=O` here?
Answer: 27.5 µM (active)

Question: With `O=C(O)/C=C/C(=O)Nc1ccc(Cc2ccc(NC(=O)/C=C/C(=O)O)cc2)cc1` as the compound, how does the “activity change” value read?
Answer: -6.62%

Question: With `CCN(C(=O)COC(=O)c1ccc([N+](=O)[O-])o1)C1CCCCC1` as the compound, how does the “activity change” value read?
Answer: 0.36%

Question: Which “activity change” value does the source give for `C/C(=N\NC(=O)CCc1c(C)n[nH]c1C)c1ccc([N+](=O)[O-])cc1` here?
Answer: 5.29%

Question: Which “activity change” value does the source give for `CCC(=O)Nc1cccc(C(=O)/C=C/c2ccccc2)c1` here?
Answer: 3.15%

Question: Which “activity change” value does the source give for `CC(Sc1nc2ccccc2s1)C(=O)Nc1nnc(C(C)C)s1` (stereo not drawn) here?
Answer: -3.03%

Question: Which “activity change” value does the source give for `Nc1c(/C=C2/C=CC(=O)C(O)=C2)c(=O)nc2sc(CC(=O)N3CCCCC3)nn12` here?
Answer: 5.57%

Question: For `COc1ccc(NC(=O)COC(=O)c2c(-c3ccccc3)noc2C)cc1`, which “activity change” value is on record?
Answer: 5.5%

Question: Which “activity change” value does the source give for `Nc1nc(SCC(=O)N2CCCCC2)[nH]c(=O)c1NC(=O)c1cccs1` here?
Answer: 0.545%

Question: With `COC(=O)\C(C(C)=O)=C(/C=C/C=C/C=C/N(C)C)N(C)C` as the compound, how does the “activity change” value read?
Answer: 56.7%

Question: For `CCOc1ccc(/C=C2\CCCc3c2nc2ccccc2c3C(=O)O)cc1OC`, which AC50 is on record?
Answer: 1.73 µM (active)

Question: With `CCNC(=O)COC(=O)c1cccc(Br)c1` as the compound, how does the “activity change” value read?
Answer: 0.49%

Question: For `CN1CCc2c(sc(NC(=O)c3ccc4ccccc4c3)c2C(N)=O)C1`, which “activity change” value is on record?
Answer: -5.43%

Question: For `Cc1c(C)n(Cc2ccccc2)c2ncnc(Cl)c12`, which “activity change” value is on record?
Answer: 3.51%

Question: For `NC(=O)c1ccc(NC(=O)C2COc3ccccc3O2)cc1` (stereo not drawn), which “activity change” value is on record?
Answer: 4.29%

Question: For `COc1ccccc1C(=O)NCC(=O)OCC(=O)N(CC(C)C)c1c(N)n(Cc2ccccc2)c(=O)[nH]c1=O`, which “activity change” value is on record?
Answer: 5.67%

Question: Which AC50 does the source give for `Oc1ccc2ccc3cccc[n+]3c2c1` here?
Answer: 1.42 µM (active)

Question: With `CCN1/C(=C2/SC(=S)N(NC(C)=O)C2=O)Sc2ccc(OC)cc21` as the compound, how does the AC50 read?
Answer: 18.8 µM (active)

Question: Which AC50 does the source give for `COc1ccc(C2C(C(=O)c3cccs3)=C(O)C(=O)N2c2nnc(C)s2)cc1OC` (stereo not drawn) here?
Answer: 21.6 µM (active)

Question: With `Cc1ccc(S(=O)(=O)/N=C/c2ccc(N(C)C)cc2)cc1` as the compound, how does the “activity change” value read?
Answer: 1.03%

Question: With `CC1=[N+](C)N(c2ccccc2)C(=O)C1N=C/C=C/c1ccccc1` (stereo not drawn) as the compound, how does the “activity change” value read?
Answer: 2.35%

Question: With `CC(C(=O)Nc1ccc(C(=O)O)c(O)c1)N1C(=O)/C(=C\c2ccco2)SC1=S` (stereo not drawn) as the compound, how does the “activity change” value read?
Answer: 4.47%

Question: For `NC(=S)NN=Cc1ccc(-c2ccc(S(=O)(=O)Nc3ncccn3)cc2)o1`, which “activity change” value is on record?
Answer: -0.734%

Question: Which “activity change” value does the source give for `O=C(OCC(=O)N1N=C(c2ccc(Cl)cc2)CC1c1ccco1)c1cccnc1` (stereo not drawn) here?
Answer: 6.32%

Question: Which “activity change” value does the source give for `O=S(=O)(O)c1cc(Cl)cc(N=Nc2ccc(O)cc2O)c1O` here?
Answer: -2.84%

Question: With `Cn1c(=O)c(NCCc2ccccc2)c2c3c(cccc31)C(=O)c1ccccc1-2` as the compound, how does the AC50 read?
Answer: 1.14 µM (active)

Question: For `CN(N=Nc1ccc([N+](=O)[O-])cc1)c1ccccc1`, which AC50 is on record?
Answer: 11 µM (active)

Question: With `CC(C)(CS(=O)(=O)[O-])NC(=O)CC[N+](C)(C)CCO` as the compound, how does the “activity change” value read?
Answer: 8.27%

Question: Which “activity change” value does the source give for `Cc1ccc(NC(=O)CN(C)C(=O)c2nn(C)c(=O)c3ccccc23)cc1` here?
Answer: 0.898%

Question: Which “activity change” value does the source give for `Cc1ccc(S(=O)(=O)/N=C2/C=C(Sc3ncn[nH]3)C(=O)c3ccccc32)cc1` here?
Answer: -0.37%

Question: For `NNC(=O)C1C(O)CCC2CN3CCc4c([nH]c5ccccc45)C3CC21` (stereo not drawn), which “activity change” value is on record?
Answer: 1.86%
